Hits are enriched below; roughly 6% of the tested compounds scored in any of these assays.
D1 antagonist: Antagonist of Human D 1 Dopamine Receptor: qHTS | AID 504652, 2011 | HEK293 TREx D1 cells, calcium flux, dopamine EC80; stronger effect = lower value | activity change, negative = inhibition, % at 10 µM | 360,000 tested, 3.2% active | D(1A) dopamine receptor (Homo sapiens), P21728; in the data active means activity change below about -30%; further: on the % scale 0 is the no-effect control and ±100 the full control effect
Target sequence (P21728 whole entry, looked up): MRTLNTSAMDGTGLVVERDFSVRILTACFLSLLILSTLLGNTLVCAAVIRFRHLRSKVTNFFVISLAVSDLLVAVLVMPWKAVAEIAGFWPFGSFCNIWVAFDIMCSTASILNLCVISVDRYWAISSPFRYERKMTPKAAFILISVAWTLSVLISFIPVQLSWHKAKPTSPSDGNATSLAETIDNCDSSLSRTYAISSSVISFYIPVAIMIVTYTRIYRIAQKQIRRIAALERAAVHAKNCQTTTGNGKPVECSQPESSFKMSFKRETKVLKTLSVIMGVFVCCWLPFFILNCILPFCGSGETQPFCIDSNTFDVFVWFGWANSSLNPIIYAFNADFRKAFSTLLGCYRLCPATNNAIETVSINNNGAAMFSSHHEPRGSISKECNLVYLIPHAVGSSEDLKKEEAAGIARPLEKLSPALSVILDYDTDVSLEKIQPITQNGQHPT
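Using tetracycline-induced force-coupled D1 Hek293 cells and a calcium dye, signals were followed for 180 s after compound, then for 180 s after EC80 dopamine, to detect inhibitors.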
D1 PAM: Potentiators of Human D1 Dopamine Receptor: qHTS | D(1A) dopamine receptor (Homo sapiens), P21728 | HEK293 TREx D1 cells, calcium flux, dopamine EC20 potentiation | potentiation, % at 10 µM | 360,000 tested, 0.036% active; in the data active means potentiation above about 30%; further: 0% is about no effect
D1 ag: Allosteric Agonists of the Human D1 Dopamine Receptor: qHTS. D(1A) dopamine receptor (Homo sapiens), P21728. HEK293 T-REx D1 cells, calcium flux, agonist mode. activation, % at 2 µM. 360,000 tested, 1% active; in the data active means activation above about 30%; further: 0% is about no effect
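Tetracycline-induced HEK293 TREx D1 cells, force-coupled to calcium signalling, were dye-loaded with a no-wash calcium kit. Compound was pin-added after a 10 s baseline. Fluorescence was read kinetically at 1 cycle/s for 180 s, with calcium rises flagged as agonism.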
D3 ag: qHTS of D3 Dopamine Receptor Agonist: qHTS. D(3) dopamine receptor (Homo sapiens), P35462. D3R DiscoveRx beta-arrestin cells, luminescence, 90 min. max activation, %. 410,000 tested, 0.58% active; in the data active means max activation above about 30%; further: 0% is about no effect
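Agonist-mode cell screen: cells plated at 1500/well and incubated overnight at 37 °C, then exposed to library compounds for 90 min at 37 °C. Detection reagent was added for 30–60 min at room temperature, and luminescence was read.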
DRD3 antagonist: qHTS of D3 Dopamine Receptor Antagonist: qHTS. 360,000 tested, 2.5% active. D3R cells, DiscoveRx beta-arrestin luminescence, antagonist mode; stronger effect = lower value. max response, negative = inhibition, %. D(3) dopamine receptor (Homo sapiens), P35462. AID 652054, 2013; in the data active means max response below about -50%; inconclusive means no clear call, values can overlap the other calls; further: on the % scale 0 is the no-effect control and ±100 the full control effect
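Cells expressing the human receptor were seeded at 1500 cells/well, incubated overnight at 37 degrees C in 5% CO2, then exposed to library compounds with dopamine controls for 90 minutes at 37 degrees C before luminescent detection.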
An asterisk follows results filed as active.

Cc1nc(CSc2nnc(C)s2)cs1 was read as D1 antagonist -42*, D1 PAM -2, D1 ag 1, D3 ag -6 and DRD3 antagonist 0.
For Cc1cc(NS(=O)(=O)c2ccc(NC(=O)Nc3cccc(Cl)c3)cc2)no1 the results were D1 antagonist 15, D1 PAM -3, D1 ag 3, D3 ag 4 and DRD3 antagonist -55*.
Screening N#C/C(=C/c1ccc(N2CCCC2)c([N+](=O)[O-])c1)c1nc2ccccc2[nH]1 returned D1 antagonist -23, D1 PAM -4, D1 ag 1, D3 ag -1 and DRD3 antagonist inconclusive.
`N#Cc1c(Nc2ccccc2C(F)(F)F)s[nH]c1=O` gave D1 antagonist -18, D1 PAM -3, D1 ag 0, D3 ag -11 and DRD3 antagonist inconclusive.
`COc1cc(NC(=O)c2cc3ccccc3cc2O)c(OC)cc1Cl` gave D1 antagonist -58*, D1 PAM -10, D1 ag 17, D3 ag 19 and DRD3 antagonist 58.
Screening Cc1cccc(C(=O)NC(=S)NCc2ccccc2)c1 returned D3 ag -4 and DRD3 antagonist -29.
`CCOC(=O)N1CCC(Nc2c(N3CCN(c4cc(Cl)ccc4C)CC3)c(=O)c2=O)CC1` gave D1 antagonist -30*, D1 ag 2, D3 ag 4 and DRD3 antagonist -21.
Screening CC1=CC(=O)C(Sc2ccc(C)cc2)=CC1=O returned D3 ag -13 and DRD3 antagonist -92*.
`Cn1nc(-c2ccc(C(=O)Nc3cccc(Cl)c3)cc2)c2ccccc2c1=O` gave D1 antagonist -37*, D1 PAM -6, D1 ag 0, D3 ag -6 and DRD3 antagonist -20.
`CC1CCN(S(=O)(=O)c2nnc(NC(=O)c3cccc(Br)c3)s2)CC1` gave D1 antagonist 10, D1 PAM 0, D1 ag 1 and D3 ag -6.
For Cc1ccccc1CN1CCN(C(=O)[C@H]2O[C@@H](n3cnc4c(N)ncnc43)[C@H](O)[C@@H]2O)CC1 the results were D3 ag -10 and DRD3 antagonist 18.
Screening Cc1cccc(Nc2ncnc(N)n2)c1 returned D1 antagonist -33*, D1 PAM -6, D1 ag 2, D3 ag 8 and DRD3 antagonist 9.
Screening CCN(c1ccccc1)S(=O)(=O)c1cccc(C(=O)NCC(c2ccc(OC)cc2)N2CCCCC2)c1 (configuration not stated) returned D3 ag -5 and DRD3 antagonist -122*.
For Cc1cccc(C(=O)NC(=S)NNC(=O)Cc2ccccc2)c1 the results were D1 antagonist -13, D1 PAM -1, D1 ag 72*, D3 ag 9 and DRD3 antagonist -7.
`COc1cc(C2C(C(=O)C(C)(C)C)=C(O)C(=O)N2Cc2ccccc2)ccc1O` (configuration not stated) gave D1 antagonist -11, D1 PAM 7, D1 ag 2, D3 ag 1 and DRD3 antagonist 4.
For Cc1cc(NC(=O)c2c(Cl)c(C)nn2C)no1 the results were D1 antagonist -1, D1 PAM -13, D1 ag 2, D3 ag 1 and DRD3 antagonist -12.
`Cc1sc2ncnc(N3CCN(CCOc4ccc(Cl)cc4)CC3)c2c1C` gave D1 antagonist -2, D1 PAM 4, D1 ag 11, D3 ag 39* and DRD3 antagonist -27.
CCc1ccc(NS(=O)(=O)c2ccc(OC)c3ncccc23)cc1 was read as D1 antagonist -31*, D1 PAM 0, D1 ag 12, D3 ag 5 and DRD3 antagonist 6.
`CCC(CC)C(=O)Nc1nnc(S(=O)(=O)N2CCCCCC2)s1` gave D1 antagonist 0, D1 PAM 5, D1 ag 7, D3 ag -1 and DRD3 antagonist -16.
Screening CC(Oc1ccccc1)C(=O)Nc1c(C(=O)Nc2cccc(F)c2)oc2ccccc12 (configuration not stated) returned D1 antagonist -3, D1 PAM 4, D1 ag 4 and D3 ag 15.
For CCOC(=O)c1ccc(NS(=O)(=O)c2ccc(Br)s2)cc1 the results were D1 antagonist -4, D1 PAM -1, D1 ag 1 and D3 ag 5.
For Cc1nn(CCCC(=O)NCCc2ccc(Cl)cc2)c(=O)c2c1sc1ccccc12 the results were D1 antagonist 9, D1 PAM -2, D1 ag 2 and D3 ag -2.
Screening O=C(CCCC1=NS(=O)(=O)c2ccccc2N1)Nc1ccccc1 returned D1 antagonist -26, D1 PAM -5, D1 ag 2, D3 ag -16 and DRD3 antagonist -1.
C1CCN(CCCNC2C3CC4CC(C3)CC2C4)C1 (configuration not stated) was read as D1 antagonist 5, D1 PAM -6, D1 ag 6, D3 ag -6 and DRD3 antagonist -53*.
For CCOC(=O)N1CCN(C(=O)CNC(=O)c2nn(-c3ccc(OC)c(OC)c3)c(=O)c3ccccc23)CC1 the results were D1 antagonist -5, D1 PAM 0, D1 ag 1, D3 ag 54* and DRD3 antagonist 10.
Screening Cc1ccccc1Nc1nc(NCc2ccco2)c2ccccc2n1 returned D1 antagonist -36*, D1 PAM -16, D1 ag 9, D3 ag -11 and DRD3 antagonist -2.
`CN(CC1COc2ccccc2O1)C(=O)c1cc(COc2c(F)cccc2F)on1` (configuration not stated) gave D1 antagonist -46*, D1 PAM -3, D1 ag 18, D3 ag -9 and DRD3 antagonist -25.
For CC(C)OCc1cc(CN2CCN(c3cccc(C(F)(F)F)c3)CC2)c(O)c2ncccc12 the results were D1 antagonist -1, D1 PAM -2, D1 ag 3 and D3 ag -14.
`O=C(Nc1cc(S(=O)(=O)N2CCOCC2)ccc1N1CCCC1)c1ccccc1C(F)(F)F` gave D3 ag -8 and DRD3 antagonist 13.
For CCCCCCSc1cc(-c2nc3ccc(Cl)cn3c2NCCCC)ccc1OC the results were D1 antagonist 0, D1 PAM -4, D1 ag 1, D3 ag 26 and DRD3 antagonist 50.

From PubChem
